# Screening results from PubChem.
# Hits are enriched below; roughly 7.9% of the tested compounds scored in any of these assays.
# MITF inh: inhibitors of MITF, primary screen, MITF inhibitor project, cell-based, luminescence. 37,000 compounds, 0.28% hits. inhibition, % (concentration not given with the values). TRPM1 promoter luciferase, 24 h; in the data active = inhibition above about 85%; inconclusive = no clear call, values can overlap the other calls; inactive = below about 68%;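 also: human melanocyte line stably carrying TRPM1 promoter luciferase reporter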
# Hedgehog inh: Hedgehog pathway signaling inhibitors, primary screen, luminescence, Shh-LIGHT2 cells, Gli-luciferase | Shh-LIGHT2 Gli-luciferase reporter, 30 h | inhibition, % (concentration not given with the values) | AID 2313, 2010 | 22,000 compounds, 2.1% hits;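 active = mean inhibition across valid replicates above about 65%, limit read from the data; inconclusive = mean under the limit, yet half or more replicates past it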;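 also: pathway switched on by Shh-conditioned medium diluted 1 in 25 in low serum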
# NOMO-1 viab: NOMO-1 AML cell viability reduction, primary screen, STK33 inhibitor project, CellTiter-Glo luminescence; NOMO-1 AML viability, 72 h; inhibition, % (test concentration not listed); 37,000 compounds, 7.5% hits; in the data active = inhibition above about 80%; inconclusive = no clear call, values can overlap the other calls
# Starred values were filed as active, the others as inactive; ? = inconclusive; . = not tested or not shown; ! = repeats disagree.
SMILES,MITF inh,Hedgehog inh,NOMO-1 viab
C[C@@H]1CN([C@H](C)CO)C(=O)c2cc(NS(=O)(=O)c3ccc(Cl)cc3)ccc2O[C@H]1CN(C)Cc1ccc(-c2ccccc2)cc1,3,-9,19
O=C(CCCN1C(=O)c2ccccc2C1=O)Nc1ccc(Nc2ccccc2)cc1,-43,.,102*
O=C(NCc1ccco1)c1ccc(NC(=O)c2cccs2)cc1,-76,.,-6
O=C(CCCCCN1C(=O)c2cccc3cccc(c23)C1=O)NO,71,91*,97*
C[C@@H]1CN([C@H](C)CO)C(=O)c2cccc(NS(=O)(=O)c3ccc(Cl)cc3)c2O[C@H]1CN(C)Cc1ccncc1,-5,-19,-8
C[C@H](CO)N1C[C@H](C)[C@H](CN(C)Cc2ccccc2)Oc2ccc(NS(=O)(=O)c3ccccc3)cc2C1=O,-2,16,-11
COc1ccc(C2CC(c3ccc(Br)cc3)=NN2C(=O)CCN2CCOCC2)cc1 (stereo not given),-9,40,40
CCCCC/C=C/C(=O)CCc1ccc(O)c(OC)c1,2,-28,118*
CNC[C@H]1Oc2ccc(NS(=O)(=O)c3ccc(OC)cc3)cc2CC(=O)N([C@H](C)CO)C[C@H]1C,-9,33,24
C[C@@H]1CN([C@H](C)CO)C(=O)c2cc(NC(=O)Nc3ccccc3)ccc2O[C@@H]1CN(C)C(=O)Nc1cccc2ccccc12,-7,10,90*
CCCCCCCCC/C=C/C(=O)CCc1ccc(O)c(OC)c1,.,43,.
CC(=O)Nc1nonc1-c1nc2ccccc2n1Cc1ccc(Cl)cc1Cl,14,.,?
O=[N+]([O-])c1ccc2nc(CSc3nc4ccccc4[nH]3)[nH]c2c1,-9,.,27
CC(C)OC(=O)CSc1nc2c(c(-c3ccccc3)c1C#N)CCC2,-59,.,14
COCC1OC(OC(C)(C)C2CCC3(C)C(O2)C(O)CC2(C)/C(=C4\CCC(O)C(C)(CCC(O)C(C)(C)O)C4)CCC23)C(NC(C)=O)C(O)C1O (stereo not given),-5,10,27
C[C@H]1CN([C@@H](C)CO)C(=O)c2cc(NC(=O)Nc3cccc4ccccc34)ccc2O[C@@H]1CN(C)C(=O)Nc1ccc(C(F)(F)F)cc1,32,-45,86*
C[C@@H]1CN([C@H](C)CO)C(=O)Cc2cc(NC(=O)Nc3ccc4c(c3)OCO4)ccc2O[C@H]1CN(C)Cc1ccc(-c2ccccc2)cc1,0,-29,98*
OC(COCc1ccccc1)Cn1c2ccccc2c2ccccc21 (stereo not given),5,11,89*
COc1cc(NC(=O)C(C)Oc2ccc(Cl)cc2Cl)ccc1NC(=O)c1cc2ccccc2o1 (stereo not given),-37,.,32
Cc1ccc(C2=NNC(=O)C(c3cn(CCC#N)c4ccccc34)C2)cc1 (stereo not given),14,.,21
C[C@@H]1CN([C@@H](C)CO)C(=O)c2cccc(NC(=O)C3CCCCC3)c2O[C@H]1CN(C)CC1CCCCC1,13,-21,95*
CC1=CCC2[C@](C)(CCC[C@]2(C)C(=O)O)[C@H]1CCc1ccoc1 (stereo not given in full),-5,5,10
S=C(NCC1CC1)Nc1ccc2[nH]ccc2c1,-28,-27,-6
C[C@H](CO)N1C[C@H](C)[C@H](CN(C)S(=O)(=O)c2cn(C)cn2)Oc2ccc(NC(=O)NC3CCCCC3)cc2CC1=O,-10,77*,-16
C[C@H]1CN([C@@H](C)CO)C(=O)Cc2cc(NC(=O)Nc3cccc4ccccc34)ccc2O[C@@H]1CN(C)Cc1ccccc1,18,9,50
SMILES,MITF inh,Hedgehog inh,NOMO-1 viab
C[C@@H]1CN([C@@H](C)CO)C(=O)c2cccc(NC(=O)Nc3ccccc3)c2O[C@@H]1CN(C)Cc1ccncc1,-4,-50,-15
CC1C[C@@]23CC4C(C)(C)[C@@]5(C[C@]4(CN2C1=O)N(C)C3=O)C(=O)Nc1c5ccc2c1C(=O)CC(C)(C)O2 (stereo not given in full),10,8,118*
CNC[C@@H]1Oc2c(NC(=O)c3nc4ccccc4s3)cccc2C(=O)N([C@H](C)CO)C[C@@H]1C,5,?,0
C[C@@H]1CCCCO[C@@H](CN(C)Cc2ccncc2)[C@@H](C)CN([C@H](C)CO)C(=O)c2cc(NC(=O)Nc3ccc(F)cc3)ccc2O1,0,-17,-6
C[C@H](CO)N1C[C@H](C)[C@H](CN(C)S(=O)(=O)c2ccccc2)Oc2ccc(NC(=O)Nc3ccc4c(c3)OCO4)cc2CC1=O,17,-4,126*
C[C@@H]1CN([C@H](C)CO)C(=O)c2cccc(NC(=O)c3ccc(-c4nccs4)cc3)c2O[C@@H]1CN(C)Cc1ccc(C(=O)Nc2ccccc2N)cc1,58,.,142*
COc1ccc(C(C)NC(=O)c2cc(-c3ccccn3)nc3ccc(Cl)cc23)cc1OC (stereo not given),53,.,56
Cc1noc(C)c1S(=O)(=O)N(C)C[C@@H]1Oc2ccc(NC(=O)C3CC3)cc2CC(=O)N([C@H](C)CO)C[C@@H]1C,-11,70*,25
Cc1ccc(S(=O)(=O)Nc2ccc3c(c2)C(=O)N([C@H](C)CO)C[C@H](C)[C@@H](CN(C)Cc2ccc(Oc4ccccc4)cc2)O3)cc1,-1,.,6
COc1ccc(S(=O)(=O)Nc2ccc3c(c2)C(=O)N([C@H](C)CO)C[C@@H](C)[C@H](CN(C)Cc2ccc(-c4ccccc4)cc2)O3)cc1,-3,.,17
C[C@@H]1CN([C@@H](C)CO)C(=O)Cc2cc(NS(C)(=O)=O)ccc2O[C@@H]1CN(C)Cc1ccc(Oc2ccccc2)cc1,3,-49,32
C[C@@H]1CN([C@@H](C)CO)C(=O)c2cc(NC(=O)c3ccncc3)ccc2O[C@H]1CN(C)Cc1ccc(C(F)(F)F)cc1,-12,.,23
CCOC(=O)C1CCCN(Cc2ccccc2)C1 (stereo not given),4,6,6
C[C@@H]1CN([C@@H](C)CO)C(=O)c2cc(NC(=O)CCCCCC(=O)Nc3ccccc3N)ccc2O[C@@H]1CN(C)Cc1ccc2c(c1)OCO2,29,.,95*
O=S(=O)(NC1c2cccc3cccc(c23)C1Sc1nnnn1-c1ccccc1)c1ccccc1 (stereo not given),14,.,44
COC(=O)c1cc(NC(=O)CN(c2cc(Cl)c(Cl)cc2Cl)S(C)(=O)=O)ccc1Cl,26,.,133*
C[C@@H]1CN([C@@H](C)CO)C(=O)c2cc(NC(=O)Nc3ccc(C(F)(F)F)cc3)ccc2O[C@@H]1CN(C)Cc1ccc2c(c1)OCO2,-4,.,112*
C[C@@H]1CN([C@H](C)CO)C(=O)c2cccc(NC(=O)Nc3ccc4c(c3)OCO4)c2O[C@H]1CN(C)Cc1ccc(C(=O)O)cc1,-16,-26,-17
C[C@H](CO)N1C[C@H](C)[C@H](CN(C)Cc2ccc3c(c2)OCO3)Oc2ccc(NC(=O)CCCCCC(=O)Nc3ccccc3N)cc2C1=O,-5,.,47
COc1ccc(S(=O)(=O)N(C)C[C@H]2Oc3ccc(NC(=O)Cn4cnnn4)cc3CC(=O)N([C@@H](C)CO)C[C@@H]2C)cc1,1,-22,-1
COc1cc(C(=O)Nc2ccc(S(=O)(=O)Nc3ccccn3)cc2)cc(OC)c1OC,2,.,-13
COc1ccc(NC(=O)c2ccccc2NC(=O)COc2ccc(Cl)cc2)cc1,-24,.,10
COc1ccc(-c2nn(-c3ccccc3)cc2C(=O)NCC(=O)c2ccccc2)cc1OC,-37,.,5
C[C@@H]1CN([C@H](C)CO)C(=O)c2cccc(NS(=O)(=O)c3ccc(F)cc3)c2O[C@H]1CN(C)Cc1ccc(C(=O)Nc2ccccc2N)cc1,-10,.,57
